Source: PubChem (Center for Chemical Genomics, University of Michigan)
Dicer inh: inhibitors of human Dicer processing of pre-microRNA; Q9UPY3; cat-ELCCA pre-miR-21 Dicer processing, chemiluminescence; stronger effect = higher value; z-score at 25 µM; 47,000 tested, 6% active; in the data active = z-score above about 3, passing the limit was not always enough;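 also: plate controls were vehicle for no effect and no enzyme for full effect; higher signal means more uncleaved substrate so more Dicer inhibition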
Target sequence (Q9UPY3 whole entry, looked up): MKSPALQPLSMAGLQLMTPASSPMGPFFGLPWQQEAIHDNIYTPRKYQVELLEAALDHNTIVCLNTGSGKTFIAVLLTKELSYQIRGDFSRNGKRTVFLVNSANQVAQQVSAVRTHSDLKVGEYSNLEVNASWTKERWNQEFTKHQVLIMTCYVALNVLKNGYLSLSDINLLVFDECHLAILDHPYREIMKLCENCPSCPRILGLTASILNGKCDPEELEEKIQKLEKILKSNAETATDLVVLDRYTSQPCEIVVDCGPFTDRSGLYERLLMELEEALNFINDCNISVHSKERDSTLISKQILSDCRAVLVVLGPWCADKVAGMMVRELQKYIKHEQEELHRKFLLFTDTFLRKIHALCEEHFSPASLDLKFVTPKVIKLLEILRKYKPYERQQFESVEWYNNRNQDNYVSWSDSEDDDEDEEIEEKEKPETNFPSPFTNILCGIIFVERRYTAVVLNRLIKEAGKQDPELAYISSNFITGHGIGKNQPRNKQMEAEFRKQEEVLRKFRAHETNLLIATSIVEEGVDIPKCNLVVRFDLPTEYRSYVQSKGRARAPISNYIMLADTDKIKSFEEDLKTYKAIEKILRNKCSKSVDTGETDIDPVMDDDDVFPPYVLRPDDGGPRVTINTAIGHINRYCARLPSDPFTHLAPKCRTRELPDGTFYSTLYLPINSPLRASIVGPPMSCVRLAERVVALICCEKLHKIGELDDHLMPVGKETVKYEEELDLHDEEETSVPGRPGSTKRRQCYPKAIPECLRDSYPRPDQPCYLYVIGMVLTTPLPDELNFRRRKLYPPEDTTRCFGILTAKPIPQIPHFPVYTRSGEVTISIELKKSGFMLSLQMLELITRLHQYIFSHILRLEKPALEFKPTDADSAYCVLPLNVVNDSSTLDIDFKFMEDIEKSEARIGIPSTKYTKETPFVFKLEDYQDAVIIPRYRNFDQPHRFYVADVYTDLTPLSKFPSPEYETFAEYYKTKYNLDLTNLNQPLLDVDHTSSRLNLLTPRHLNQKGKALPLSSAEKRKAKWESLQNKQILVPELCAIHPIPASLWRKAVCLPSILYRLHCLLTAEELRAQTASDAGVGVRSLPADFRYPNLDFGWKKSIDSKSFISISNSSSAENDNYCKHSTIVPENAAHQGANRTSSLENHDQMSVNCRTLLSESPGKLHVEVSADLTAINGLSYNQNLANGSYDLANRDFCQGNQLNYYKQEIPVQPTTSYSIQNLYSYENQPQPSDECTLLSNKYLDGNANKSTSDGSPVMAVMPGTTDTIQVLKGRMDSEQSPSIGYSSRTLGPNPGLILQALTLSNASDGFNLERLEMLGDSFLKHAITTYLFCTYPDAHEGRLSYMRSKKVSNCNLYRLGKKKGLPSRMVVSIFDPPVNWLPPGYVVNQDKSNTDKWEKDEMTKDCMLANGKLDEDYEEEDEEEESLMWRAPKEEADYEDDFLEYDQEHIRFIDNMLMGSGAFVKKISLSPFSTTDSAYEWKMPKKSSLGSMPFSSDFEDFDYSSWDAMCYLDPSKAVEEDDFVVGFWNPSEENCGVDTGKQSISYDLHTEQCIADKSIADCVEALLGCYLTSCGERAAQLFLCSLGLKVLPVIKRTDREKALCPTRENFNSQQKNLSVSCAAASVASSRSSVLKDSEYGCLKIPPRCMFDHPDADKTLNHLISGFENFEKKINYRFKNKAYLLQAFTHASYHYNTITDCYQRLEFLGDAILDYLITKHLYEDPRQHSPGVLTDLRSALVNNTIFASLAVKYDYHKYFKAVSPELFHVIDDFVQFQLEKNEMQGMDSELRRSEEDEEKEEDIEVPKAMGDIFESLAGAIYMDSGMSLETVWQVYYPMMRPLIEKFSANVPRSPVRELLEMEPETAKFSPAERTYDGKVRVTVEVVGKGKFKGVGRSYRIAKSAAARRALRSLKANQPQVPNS
An asterisk follows results filed as active. The full list was thinned out, with hits kept by preference.

SMILES	Dicer inh
COc1ccc(Nc2ncnc3c2nnn3Cc2ccccc2Cl)c(OC)c1	0.62
CCSCCOC(=O)C1=C(C)NC2=C(C(=O)CCC2)C1c1ccc(OC)c(Br)c1 (stereo not given)	2.2
CC(C)n1cc(/C(N)=N/OC(=O)c2ccccc2Cl)c(=O)n(Cc2ccccc2)c1=O	0.85
O=C(Nc1nc(-c2ccccc2)cs1)C1CC1	6.7
CCSc1ccsc1C1C(C#N)=C(N)N(c2cccnc2)C2=C1C(=O)CC(c1ccccc1)C2 (stereo not given)	0.14
NC1=NC(c2cccc(Br)c2)n2c(nc3ccccc32)N1 (stereo not given)	0.38
O=c1oc2ccccc2n1Cc1ccc(Cl)cc1	-0.45
O=C(O)C1=C(Sc2ccc(Cl)cc2)CSC1	0.65
COc1ccc(-c2nn3c(-c4ccccc4)nnc3s2)cc1	-0.84
COCc1cc(=O)oc2cc(NC(=O)C3CC3)ccc12	1.6
O=C(Nc1ccc(S(=O)(=O)N2CCOCC2)cc1)c1sc2ccccc2c1Cl	0.46
CC1CCCCN1C(=O)c1nn2c(c1Cl)NC(c1ccco1)CC2C(F)(F)F (stereo not given)	-3.5
CS(=O)(=O)N(CCc1ccc(Cl)cc1)S(C)(=O)=O	2.8
NC(=Nc1ccc(Cl)c(Cl)c1)c1ccccc1	0.06
O=C(C1=NOC2(C(=O)c3ccccc3C2=O)C1c1ccc(Cl)cc1)c1ccccc1 (stereo not given)	-0.57
CCCCNC(=O)N(C)c1nncnc1C(=O)NC	-0.1
CCOc1ccc(C(Nc2ccccn2)c2ccc3ccc(C)nc3c2O)cc1 (stereo not given)	-2.3
CN1C(=O)CN(C2CCCCC2)C1=O	1
CCOCCCNC(=O)Cn1cnc2c1c(=O)n(C)c(=O)n2C	1.3
COc1ccc(C2C(C(=O)OC(C)C)=C(C)NC3=C2C(=O)CCC3)cc1Br (stereo not given)	0.85
O=C(CSc1ccccn1)N1CCN(S(=O)(=O)c2ccccc2)C1	3.4*
CCOC(=O)C1=C(C)NC(C)=C(C(=O)OCC)C1c1ccc(-c2cc(C(F)(F)F)cc(C(F)(F)F)c2)o1	-0.48
CCCOCCOC(=O)C1=C(C)NC2=C(C(=O)CC(C)(C)C2)C1c1ccsc1 (stereo not given)	5.1*
COc1ccc(NC(=O)c2cnn3c2NC(c2ccco2)CC3C(F)(F)F)cc1OC (stereo not given)	4.6*
O=S(=O)(Cc1ccccc1)NCc1ccc2c(c1)OCO2	-0.28
SMILES	Dicer inh
CSc1nsc(SCC(=O)N2CCCc3ccccc32)n1	-1.6
CCN(CC)CCn1c(NCc2ccc(C)cc2)nc2ccccc21	0.08
CCSc1cc(C(F)(F)F)c(C(=O)Nc2ccc(Cl)cc2)cn1	-0.35
Cc1cc(OCc2nc(-c3ccccn3)no2)cc(C)c1Cl	0.64
O=C1CC(c2ccccc2Cl)Cc2c1cnn2-c1nc2ccccc2[nH]1 (stereo not given)	-0.41
O=C1CC(C(=O)Nc2cccc(F)c2)n2c(nc3ccccc32)N1 (stereo not given)	-0.23
COc1ccc(/C=C2/N=C(C)OC2=O)cc1	-0.48
CCCSc1nnc2c(n1)OC(C)=Nc1ccc(Br)cc1-2	3.7*
CCn1c2c(c(=O)[nH]c1=O)C(c1cccc3ccccc13)C1=C(N2)c2ccccc2C1=O (stereo not given)	3.4*
CCN(CC)c1ccc(/C=C/c2noc(-c3ccccc3O)n2)cc1	0.97
N/C(CS(=O)(=O)Cc1ccco1)=N\OC(=O)c1ccc(Cl)cc1	4.8*
O=C1CCCc2c1ccc1c3c(ccc21)C(=O)CCC3	-0.13
COc1ccc(-c2nnc(SCc3ccc(Cl)cc3)o2)c(OC)c1	0.54
O=C(CCSc1nnc2ccccn12)Nc1cccc(-c2nc3ccccc3s2)c1	6.1*
COc1cc(OC)cc(N2C(=O)CC(Sc3ccc(Cl)cc3)C2=O)c1 (stereo not given)	-3.1
CC(=O)Nc1ccc(S(=O)(=O)Nc2nc(C)cc(C)n2)cc1	-1.6
N/C(=N\O)c1nccnc1Oc1cccc(C(F)(F)F)c1	0.92
N#Cc1c(SCc2ccc(Cl)cc2)nc2c(c1-c1cccs1)CCCC2	-0.53
CC1(C)CC(=O)C(C=Nc2ccc(F)c(Cl)c2)=C(O)C1	0.8
CC(=O)Nc1ccc2nc(-c3ccc(-c4nc5ccc(NC(C)=O)cc5[nH]4)cc3)[nH]c2c1	-1
O=C1CC(C(=O)Nc2cccc(Cl)c2)n2c(nc3ccccc32)N1 (stereo not given)	1.3
Cn1c(=O)c2c(ncn2CC(=O)NCc2ccc3c(c2)OCO3)n(C)c1=O	6.6*
CC(=O)/C(C=Nc1nn(C)cc1C(=O)Nc1ccc(F)c(Cl)c1)=C(\C)O	1.9
COC(=O)CSc1nc(NC(C)=O)nc(C)c1Br	3.1*
CCOc1ccc(S(=O)(=O)Nc2cc(Cl)c3oc4c(c3c2)C(=O)CCC4)cc1	1.2
SMILES	Dicer inh
CCCOc1ccc(-c2cn3ccccc3n2)cc1	3.9*
CSc1scc(NC(=O)Nc2ccc(OC(F)(F)F)cc2)c1S(=O)(=O)C(C)C	0.88
Cn1c(-c2ccc(F)cc2)cnc1NCc1cc(Cl)ccc1O	5.6*
Cc1cccc(OCc2nc(-c3ccccc3)no2)c1C	-1.5
COc1ccc(C(=O)NNc2ncnc3cc(C(C)(C)C)sc23)cc1OC	2.6
COc1cccc(-c2coc3c(C)c4oc(=O)c5ccccc5c4cc23)c1	0.24
CCSc1ncccc1C(=O)NC(CCSC)C(=O)O (stereo not given)	-2.2
CN(C)S(=O)(=O)c1ccc(-c2ccccn2)s1	0.22
Cc1cccc(C)c1C(=O)NC(=O)Nc1c(F)cc(F)cc1F	56*
O=C(CSc1nc2ccccc2nc1N1CCOCC1)NC1CCCC1	2
CCOC(=O)NC(=S)Nc1cccc(C)n1	0.6
COC(=O)c1ccccc1N1CC(C(=O)O)CC1=O (stereo not given)	2.3
CCOC(=O)/C(C#N)=C/Nc1cc(C)no1	-0.23
COc1cccc(NC(=O)Nc2ccc(Oc3c(Cl)cccc3Cl)nc2)c1	-0.35
CSc1nsc(SC)c1C#N	-0.27
Cc1nn(C)c(NC(=O)c2ccc(Cl)cc2Cl)c1Br	-2.1
COc1ccccc1C1Nc2c(C)cc(C)cc2-c2cc(C)nn21 (stereo not given)	2.9
CC(C)c1ccc2nc(-c3ccc(N)cc3)[nH]c2c1	19*
COc1ccc(NC(=O)Nc2c(SC)nsc2SC)cc1	4*
O=C1CC(Nc2cccc(Cl)c2)C(=O)N1c1cccc(Cl)c1 (stereo not given)	-0.52
Fc1cccc(NC(=S)NN=C2CCCCCC2)c1	4.2*
CCO/C=C(\C#N)S(=O)(=O)C(C)C	-0.74
Cc1cc2nc(-c3cccc(N)c3C)oc2cc1C	3*
COc1ccc(-c2csc3nc(-c4ccc(C)cc4)oc(=O)c23)cc1	0.99
Cc1cc([N+](=O)[O-])nn1CC(=O)Nc1cnc2ccccc2c1	3.5*
SMILES	Dicer inh
COC(=O)c1c(NC(=O)c2cc3ccccc3o2)sc2c1CCC(C)C2 (stereo not given)	1.1
Cc1cccc2[nH]c(-c3ccccc3)nc12	-0.58
CCCn1c(NCc2ccncc2)nc2ccccc21	1.3
COc1ccc(-c2c(C(F)(F)F)[nH]n3c(=O)cc(C(C)(C)C)nc23)cc1	1.1
COc1cc(OC)cc(-c2nc(-c3cccc(C)c3)no2)c1	-0.47
CCOC(=O)c1c(CS(=O)(=O)c2ccc(Cl)cc2)oc2c(F)c(F)c(F)c(F)c12	-0.33
COC(=O)c1sccc1S(=O)(=O)Nc1ccc(F)cc1	5.7
COc1ccc(C2CC(=O)C3=C(C2)Nc2ccccc2N(C(=O)C2CC2)C3c2cccnc2)cc1OC (stereo not given)	-0.58
CC1=NC(=O)CN1c1ccc(N)cc1	4*
CCOC(=O)c1cccc(C(=O)O)n1	0.56
Cc1ccc(S(=O)(=O)N2/C(=C\COc3ccccc3)C(N3CCN(C)CC3)c3ccccc32)cc1 (stereo not given)	1.3
